Results filed as inconclusive are left out. Active and inactive are the calls of the source. Unless noted, calls follow the shape of the dose curve; as a rule, active = well fitted curve in the direction sought with a large enough effect; inconclusive = small, poorly fitted or top-dose-only effect, or another doubt; inactive = no such curve, though single readings can be large; an effect the other way counts as inactive or inconclusive.
How the values were obtained:
[1] = Cellular Toxicity (caspase-3) SK-N-SH (AID 661); conditions: SK-N-SH caspase-3 activation, qHTS, DMSO as zero, staurosporine as full; series mostly up to 91.7 µM
In short: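 Cells were seeded and incubated 5 hr at 37 °C, dosed with compound over a concentration range for 16 hr, then given Caspase-Glo 3/7 reagent for 1 hr at room temperature before luminescence reading.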

[2] = Cellular Toxicity (caspase-3) H-4-II-E (AID 663); conditions: H-4-II-E rat hepatoma; Potency: caspase-3 activation; series mostly up to 92.2 µM;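 also: cells exposed to compound for 16 hr before readout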
In short: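 Caspase 3/7 activation measured in H-4-II-E cells in complete culture medium after 16 hr treatment at 37 °C, using luciferase-coupled substrate readout; AC50 values come from Hill-equation fits of normalized concentration-response data.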

[3] = Cellular Toxicity (caspase-3) NIH 3T3 (AID 666); conditions: NIH 3T3 caspase-3 activation, apoptosis/toxicity, 0% DMSO, 100% is 100 µM tamoxifen; series mostly up to 92.2 µM;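 also: caspase signal read after 16 h compound exposure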
In short: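 Cells were plated at 1000 per well and incubated 5 hr at 37°C, then compound was added for 16 hr. Caspase-Glo 3/7 reagent followed for 20 min at room temperature before luminescence was read.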

[4] = Cellular Toxicity (caspase-3) Renal Proximal Tubule (AID 667); conditions: renal proximal tubule cells, primary cells freshly taken from rat, solvent-only wells 0%, staurosporine 100%; series mostly up to 91.7 µM;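 also: cells exposed to compound for 16 hours at 37 °C before detection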
In short: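 Primary rat proximal tubule cells, 1000/well, 5 h plating at 37 °C, then compound 16 h at 37 °C. Caspase-Glo 3/7 reagent, 1 h RT, luminescence. Normalized to DMSO (basal) and 10 uM staurosporine (100%); Hill-fit AC50.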

[5] = Cell Viability - LYMP2-001 (AID 921); conditions: LYMP2-001 lymphoblastoid cell viability; series mostly up to 92.2 µM; also: nearly all actives have a fitted effect of over 70% in size
In short: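 Human lymphoblastoid cells (Coriell), 2500 per well, were preincubated 5 hr at 37 C, then exposed to compounds in complete medium for 24 hr at 37 C. Cellular ATP was read by CellTiter-Glo luminescence; AC50 from Hill fits of concentration-response data.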

[6] = MultiTox-Fluor Cytotoxicity Assay - LYMP1-001 - Dead Cells (AID 946); conditions: LYMP1-001 lymphoblastoid cells, dead-cell protease fluorescence; series mostly up to 92.2 µM
In short: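 Cytotoxicity as increased dead-cell protease fluorescence (bis-AAF-R110, 485/520 nm), read 60 min after MultiTox-Fluor reagent. Human lymphoblastoid line exposed 16 h; Hill-fitted AC50, with DMSO as 0% and 15 uM tetraoctylammonium bromide as 100%.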

[7] = MultiTox-Fluor Cytotoxicity Assay - LYMP1-001 - Live Cells (AID 947); conditions: LYMP1-001 lymphoblastoid cells, live-cell protease fluorescence viability; series mostly up to 92.2 µM
[8] = Cell Viability - LYMP1-002 - Assay at 16 hr (AID 948); conditions: LYMP1-002 lymphoblastoid cell viability; series mostly up to 92.2 µM
In short: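 Human lymphoblastoid cells (LYMP1-002), 2500/well, were preincubated 5 hr at 37 C, then exposed to compounds for 16 hr at 37 C in complete medium. Cellular ATP was read by CellTiter-Glo luminescence after 30 min at room temperature; AC50 from Hill fits.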

[9] = MultiTox-Fluor Cytotoxicity Assay - LYMP1-002 - Live Cells (AID 955); conditions: LYMP1-002 lymphoblastoid live-cell protease fluorescence viability; series mostly up to 46.1 µM
In short: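 Cells were seeded at 2500 per well and incubated 5 hr. Compounds were then added for 16 hr at 37 C, followed by MultiTox-Fluor reagent for 60 min at room temperature and fluorescence reading of viable-cell protease signal.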

[10] = MultiTox-Fluor Cytotoxicity Assay - LYMP1-003 - Dead Cells (AID 961); conditions: LYMP1-003 lymphoblastoid cells, dead-cell protease fluorescence; series mostly up to 92.2 µM; also: nearly all actives have a fitted effect of over 70% in size
In short: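 Dead-cell protease release, detected as bis-AAF-R110 fluorescence at 485/520 nm, was measured in LYMP1-003 cells after 16 h compound treatment at 37 C. AC50 values came from Hill-modeled qHTS curves normalized to DMSO (0%) and 15 uM tetraoctylammonium bromide (100%).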

[11] = MultiTox-Fluor Cytotoxicity Assay - LYMP1-003 - Live Cells (AID 962); conditions: LYMP1-003 lymphoblastoid cells, MultiTox-Fluor live-cell protease fluorescence; series mostly up to 92.2 µM;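 also: cytotoxic hits lower the live-cell protease signal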
In short: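 Acute cytotoxicity is scored as a drop in live-cell protease activity in human lymphoblastoid LYMP1-003 cells after 16 hr compound exposure at 37 C. AC50 values come from Hill-equation modelling of concentration-response data.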

[12] = Cell Viability - LYMP1-003 - Assay at 24 hr (AID 963); conditions: LYMP1-003 lymphoblastoid cell viability; series mostly up to 92.2 µM
In short: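 Cytotoxicity is scored as a concentration-dependent fall in ATP-linked luciferase signal in human lymphoblastoid LYMP1-003 cells treated 24 hr at 37 C in complete culture medium.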

[13] = Cell Viability - LYMP1-003 - Assay at 40 hr (AID 964); conditions: LYMP1-003 lymphoblastoid viability; series mostly up to 92.2 µM; also: nearly all actives have a fitted effect of over 60% in size
In short: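 Luminescent ATP signal (CellTiter-Glo) served as the viability read-out after 40 hr compound treatment of human lymphoblastoid LYMP1-003 cells at 37 C. Decreases in ATP were fitted with the Hill equation to give AC50.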

[14] = Cell Viability - LYMP2-003 (AID 965); conditions: LYMP2-003 lymphoblastoid cell viability; series mostly up to 92.2 µM;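 also: cells exposed to compounds for 24 h before reading; nearly all actives have a fitted effect of over 50% in size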
In short: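 Human lymphoblastoid cells (2500/well) were pre-incubated 5 hr at 37 C, then exposed to compounds over a concentration range for 24 hr at 37 C. Intracellular ATP was read by CellTiter-Glo luminescence; AC50 came from Hill-equation fits.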

[15] = Cell Viability - LYMP2-005 (AID 967); conditions: LYMP2-005 lymphoblastoid cell viability; series mostly up to 92.2 µM
In short: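 CellTiter-Glo luminescence (cellular ATP) read-out; LYMP2-005 lymphoblastoid cells, 2500/well, 5 h pre-incubation, then 24 h compound exposure at 37 C in complete medium. Tetraoctylammonium bromide positive control; AC50 by standard Hill fit.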

[16] = Cell Viability - LYMP2-009 (AID 968); conditions: LYMP2-009 lymphoblastoid cell viability; series mostly up to 92.2 µM; also: nearly all actives have a fitted effect of over 55% in size
[17] = Cell Viability - LYMP2-011 (AID 969); conditions: LYMP2-011 lymphoblastoid cells viability; series mostly up to 92.2 µM; also: nearly all actives have a fitted effect of over 60% in size
In short: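 In this qHTS cytotoxicity format, compounds are tested across concentrations on human lymphoblastoid cells in complete medium for 24 hours at 37 C. Viability is taken as cellular ATP measured by luciferase luminescence.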

[18] = Cell Viability - LYMP2-013 (AID 970); conditions: LYMP2-013 lymphoblastoid cells viability; series mostly up to 92.2 µM; also: nearly all actives have a fitted effect of over 55% in size
In short: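 Cytotoxicity is scored as a concentration-dependent drop in intracellular ATP in human lymphoblastoid cells after 24 hr compound exposure at 37 C. ATP is quantified by luciferase luminescence, and AC50 values come from Hill-equation modeling.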

[19] = Cell Viability - LYMP2-015 (AID 971); conditions: LYMP2-015 lymphoblastoid cell viability; series mostly up to 92.2 µM; also: nearly all actives have a fitted effect of over 55% in size
In short: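 Cells are seeded at 2500 per well and incubated 5 hr at 37 C. Compounds are added across a concentration series for 24 hr at 37 C. CellTiter-Glo is added, and luminescence is read after 30 min at room temperature.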

[20] = qHTS assay for small molecule antagonists of the retinoid-related orphan receptor gamma (ROR-gamma) signaling pathway - cell viability counter screen (AID 720652; active = well fitted curve in the direction sought with a large enough effect in the repeat runs; an effect the other way counts as inactive or inconclusive;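 also: CHO reporter cells with doxycycline-induced ROR-gamma expression; compound exposure lasted 16 hr before ATP read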); conditions: RORgamma reporter cell line viability counter screen; series mostly up to 92.2 µM
In short: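 Steps: seed CHO cells bearing TET-inducible ROR and ROR response element-luciferase; rest 5 hr at 37 C; add compound, then doxycycline; incubate 16 hr; add CellTiter-Glo and read luminescence as ATP-based viability.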

Measured: Potency

CC12CCC(CC1=O)C2(C)C (stereo not given)
inactive: [1] | [2] | [3] | [4] | [5] | [6] | [7] | [8] | [9] | [10] | [11] | [12] | [13] | [14] | [15] | [16] | [17] | [18] | [19] | [20]

O=C(/C=C/c1ccc(O)c(O)c1)O[C@@H](C(=O)O)[C@@H](OC(=O)/C=C/c1ccc(O)c(O)c1)C(=O)O
inactive: [1] | [2] | [3] | [4] | [5] | [6] | [7] | [8] | [9] | [10] | [11] | [12] | [13] | [14] | [15] | [16] | [17] | [18] | [19] | [20]
